Experimental data reported in PubChem BioAssay (EPA / NIEHS).
“And” between values parts separate entries of the source, which are not always exact repeats. Equal values may be shown once. A structure can be active in one record and inactive in another. The source made the active and inactive calls. Rule for the calls: active = hit-call score of the fitted dose curve at least 0.9, where 1 is the maximum; inactive = score below 0.9.

Legend:
Conditions in all cases: mRNA level, 48 h; actives raise or lower the signal
CYP2C9 (gene 1559) = test: LTEA_HepaRG_CYP2C9: Life Technologies and Expression Analysis (LTEA) Assay for CYP2C9 using HepaRG (AID 2283484)
Procedure, shortened: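 HepaRG, 48 h dosing, 8-pt half-log series, top 100 uM, 0.5% DMSO vehicle. Read-out: CYP2C9 transcript by TaqMan qRT-PCR, housekeeping-normalized (ACTB/GAPDH/POLR2A). Gain or loss fitted vs DMSO baseline.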

CYP2E1 (gene 1571) = test: LTEA_HepaRG_CYP2E1: Life Technologies and Expression Analysis (LTEA) Assay for CYP2E1 using HepaRG (AID 2283485)
Procedure, shortened: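 CYP2E1 transcript was measured by TaqMan qRT-PCR in human HepaRG cultures after 48 h chemical exposure (top 100 uM, half-log steps, 0.5% DMSO vehicle). Housekeeping-gene normalization; gain or loss fitted relative to DMSO baseline.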

CYP4A11 (gene 1579) = test: LTEA_HepaRG_CYP4A11: Life Technologies and Expression Analysis (LTEA) Assay for CYP4A11 using HepaRG (AID 2283486)
Procedure, shortened: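 HepaRG, 48 h chem exposure, 8 conc (100 uM top, half-log), 0.5% DMSO vehicle; qRT-PCR readout, housekeeping-gene normalized; bidirectional curve fit vs DMSO baseline.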

[1] = read-out: Cytochrome P450 3A4 (Homo sapiens) (UniProt P08684); test: LTEA_HepaRG_CYP3A4: Life Technologies and Expression Analysis (LTEA) Assay for CYP3A4 using HepaRG (AID 2283487)
Procedure, shortened: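 Differentiated HepaRG cells, plated 48 h, then dosed 48 h in serum-free induction medium with 0.5% DMSO, 8 half-log concentrations up to 100 uM, duplicate. CYP3A4 mRNA by qRT-PCR, normalized to ACTB/GAPDH/POLR2A; bidirectional fit versus DMSO.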

[2] = read-out: DNA damage-inducible transcript 3 (DDIT3), DDIT3 (gene 1649); test: LTEA_HepaRG_DDIT3: Life Technologies and Expression Analysis (LTEA) Assay for DNA damage-inducible transcript 3 (DDIT3) using HepaRG (AID 2283488)
Procedure, shortened: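 qRT-PCR readout (Fluidigm TaqMan), housekeeping-normalized to ACTB, GAPDH, POLR2A. HepaRG cells, 48 h exposure, 8-point half-log series from 100 uM in 0.5% DMSO, duplicates. Gain or loss of signal fitted against DMSO baseline.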

[3] = read-out: Pro-epidermal growth factor (Homo sapiens) (UniProt P01133); test: LTEA_HepaRG_EGF: Life Technologies and Expression Analysis (LTEA) Assay for Epidermal growth factor (EGF) using HepaRG (AID 2283489)
Procedure, shortened: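 HepaRG, 48 h dosing, 100 uM top, half-log x8, 0.5% DMSO. Readout: TaqMan qRT-PCR (Fluidigm array), housekeeping-normalized. Gain or loss of signal fit vs DMSO.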

[4] = read-out: Early growth response protein 1 (EGR1) transcription factor, EGR1 (gene 1958); test: LTEA_HepaRG_EGR1: Life Technologies and Expression Analysis (LTEA) Assay for Early growth response protein 1 (EGR1) transcription factor using HepaRG (AID 2283490)
Procedure, shortened: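 HepaRG, 48 h exposure, 8-pt half-log series from 100 uM, 0.5% DMSO vehicle; EGR1 transcript by TaqMan qRT-PCR (Fluidigm array), housekeeping-normalized; bidirectional fit relative to DMSO baseline.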

[5] = read-out: Ezrin (EZR), EZR (gene 7430); test: LTEA_HepaRG_EZR: Life Technologies and Expression Analysis (LTEA) Assay for Ezrin (EZR) using HepaRG (AID 2283491)
Procedure, shortened: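 EZR transcript levels came from Fluidigm qRT-PCR and were normalized to three housekeeping genes after 48 h chemical exposure of HepaRG cells. Dosing used an 8-point half-log series with a 100 uM top concentration in 0.5% DMSO, tested in duplicate; both directions were fitted versus vehicle.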

[6] = read-out: Cytochrome P450 3A7 (Homo sapiens) (UniProt P24462); test: LTEA_HepaRG_CYP3A7: Life Technologies and Expression Analysis (LTEA) Assay for CYP3A7 using HepaRG (AID 2283492)
Procedure, shortened: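 Human HepaRG liver cells, 48 h post-plating, switched to serum-free induction medium and exposed in duplicate for 48 h. Dosing: 100 uM top, half-log dilutions, 8 points, 0.5% DMSO vehicle. Read-out: CYP3A7 mRNA, gain or loss fitted against DMSO baseline.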

CYP3A5 (gene 1577) = test: LTEA_HepaRG_CYP3A5: Life Technologies and Expression Analysis (LTEA) Assay for CYP3A5 using HepaRG (AID 2283493)
Procedure, shortened: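 qRT-PCR read-out: CYP3A5 transcript in HepaRG lysates, housekeeping-normalized (ACTB/GAPDH/POLR2A), fitted bidirectionally against 0.5% DMSO baseline. Exposure 48 h, eight half-log concentrations up to 100 uM, duplicates.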

[7] = read-out: Fatty Acid-Binding Protein 1 (FABP1), FABP1 (gene 2168); test: LTEA_HepaRG_FABP1: Life Technologies and Expression Analysis (LTEA) Assay for Fatty Acid-Binding Protein 1 (FABP1) using HepaRG (AID 2283494)
Procedure, shortened: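 qRT-PCR readout of FABP1 transcript (normalized to three housekeeping genes) after 48 h chemical exposure of HepaRG cells; eight concentrations, half-log steps, max 100 uM, 0.5% DMSO vehicle; gain or loss fitted relative to DMSO baseline.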

[8] = read-out: Cytochrome P450 4A22 (Homo sapiens) (UniProt Q5TCH4); test: LTEA_HepaRG_CYP4A22: Life Technologies and Expression Analysis (LTEA) Assay for Cytochrome P450 4A22 (CYP4A22) using HepaRG (AID 2283495)
Procedure, shortened: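 Readout is CYP4A22 transcript induction or loss, quantified by qRT-PCR and normalized to ACTB, GAPDH and POLR2A. Human HepaRG cells receive test chemicals for 48 h at eight half-log concentrations from 100 uM in 0.5% DMSO.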

[9] = read-out: Cytochrome P450 7A1 (Homo sapiens) (UniProt P22680); test: LTEA_HepaRG_CYP7A1: Life Technologies and Expression Analysis (LTEA) Assay for Cytochrome P450 7A1 (CYP7A1) using HepaRG (AID 2283496)
Procedure, shortened: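 Using 0.5% DMSO as vehicle and baseline, chemicals were tested in duplicate over an 8-point range from 100 uM on HepaRG cells for 48 h; qRT-PCR signals were normalised to ACTB, GAPDH and POLR2A.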

[10] = read-out: Glutathione S-Transferase (GSTA2), GSTA2 (gene 2939); test: LTEA_HepaRG_GSTA2: Life Technologies and Expression Analysis (LTEA) Assay for Glutathione S-Transferase (GSTA2) using HepaRG (AID 2283497)
Procedure, shortened: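 qRT-PCR readout of GSTA2 transcript, normalized to three housekeeping genes, fitted bidirectionally against 0.5% DMSO baseline. Differentiated HepaRG cells received compound for 48 h at 8 concentrations (top 100 uM, half-log steps).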

[11] = read-out: growth arrest and DNA damage 45 (GADD45G), GADD45G (gene 10912); test: LTEA_HepaRG_GADD45G: Life Technologies and Expression Analysis (LTEA) Assay for growth arrest and DNA damage 45 (GADD45G) using HepaRG (AID 2283499)
Procedure, shortened: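 Gain or loss of GADD45G mRNA, quantified by TaqMan qRT-PCR against three housekeeping genes, is fitted in both directions relative to 0.5% DMSO. Human HepaRG cultures receive test chemical for 48 h at up to 100 uM.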

[12] = read-out: Glutamate-cysteine ligase regulatory (GCLM), GCLM (gene 2730); test: LTEA_HepaRG_GCLM: Life Technologies and Expression Analysis (LTEA) Assay for Glutamate-cysteine ligase regulatory (GCLM) using HepaRG (AID 2283500)
Procedure, shortened: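 HepaRG, 48 h dosing, 100 uM top, half-log x8, 0.5% DMSO vehicle. Readout: GCLM mRNA by TaqMan qRT-PCR, housekeeping-normalized (ACTB/GAPDH/POLR2A). Curves fit bidirectionally vs DMSO baseline.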

[13] = read-out: Glutathione S-transferase M3 (GSTM3), GSTM3 (gene 2947); test: LTEA_HepaRG_GSTM3: Life Technologies and Expression Analysis (LTEA) Assay for Glutathione S-transferase M3 (GSTM3) using HepaRG (AID 2283501)
Procedure, shortened: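 HepaRG, plated 48 h, then serum-free induction medium; test chemical 48 h, duplicate; 100 uM top, half-log x8, 0.5% DMSO. Read-out: GSTM3 mRNA (TaqMan qRT-PCR, Fluidigm array). Bidirectional fit vs DMSO.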

[14] = read-out: Heat shock 70 kDa protein 1 (HSPA1A), gene 3303; test: LTEA_HepaRG_HSPA1A: Life Technologies and Expression Analysis (LTEA) Assay for Heat shock 70 kDa protein 1 (HSPA1A) using HepaRG (AID 2283502)
Procedure, shortened: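 HepaRG, 48 h exposure, 8-pt half-log CRC from 100 uM in 0.5% DMSO, duplicates. Readout: TaqMan qRT-PCR of HSPA1A mRNA, housekeeping-normalized (ACTB/GAPDH/POLR2A). Bidirectional fit vs 0.5% DMSO baseline.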

[15] = read-out: Hypoxia-inducible factor 1-alpha (Homo sapiens) (UniProt Q16665); test: LTEA_HepaRG_HIF1A: Life Technologies and Expression Analysis (LTEA) Assay for Hypoxia-inducible factor 1 (HIF1A) Trancription factor using HepaRG (AID 2283503)
Procedure, shortened: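 Gain- or loss-of-signal HIF1A mRNA changes are fitted against a DMSO baseline. HepaRG cultures receive eight concentrations, highest 100 uM, for 48 h in serum-free induction medium with 0.5% DMSO.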

Measured: AC50

Sequence of Cytochrome P450 3A7 (Homo sapiens) (P24462 whole entry, looked up): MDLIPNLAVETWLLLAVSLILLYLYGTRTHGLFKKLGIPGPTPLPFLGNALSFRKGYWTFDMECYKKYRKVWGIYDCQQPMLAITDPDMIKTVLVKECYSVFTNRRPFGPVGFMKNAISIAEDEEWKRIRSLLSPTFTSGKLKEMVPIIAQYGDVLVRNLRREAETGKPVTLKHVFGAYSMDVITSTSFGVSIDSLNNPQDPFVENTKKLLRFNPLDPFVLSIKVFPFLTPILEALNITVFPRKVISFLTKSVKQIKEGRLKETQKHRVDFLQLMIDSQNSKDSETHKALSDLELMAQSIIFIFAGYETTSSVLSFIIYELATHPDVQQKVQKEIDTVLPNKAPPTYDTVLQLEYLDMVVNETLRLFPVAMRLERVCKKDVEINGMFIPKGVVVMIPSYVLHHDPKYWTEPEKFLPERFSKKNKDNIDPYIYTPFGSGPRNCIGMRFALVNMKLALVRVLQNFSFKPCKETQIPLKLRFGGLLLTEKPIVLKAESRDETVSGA
Sequence of Hypoxia-inducible factor 1-alpha (Homo sapiens) (Q16665 whole entry, looked up): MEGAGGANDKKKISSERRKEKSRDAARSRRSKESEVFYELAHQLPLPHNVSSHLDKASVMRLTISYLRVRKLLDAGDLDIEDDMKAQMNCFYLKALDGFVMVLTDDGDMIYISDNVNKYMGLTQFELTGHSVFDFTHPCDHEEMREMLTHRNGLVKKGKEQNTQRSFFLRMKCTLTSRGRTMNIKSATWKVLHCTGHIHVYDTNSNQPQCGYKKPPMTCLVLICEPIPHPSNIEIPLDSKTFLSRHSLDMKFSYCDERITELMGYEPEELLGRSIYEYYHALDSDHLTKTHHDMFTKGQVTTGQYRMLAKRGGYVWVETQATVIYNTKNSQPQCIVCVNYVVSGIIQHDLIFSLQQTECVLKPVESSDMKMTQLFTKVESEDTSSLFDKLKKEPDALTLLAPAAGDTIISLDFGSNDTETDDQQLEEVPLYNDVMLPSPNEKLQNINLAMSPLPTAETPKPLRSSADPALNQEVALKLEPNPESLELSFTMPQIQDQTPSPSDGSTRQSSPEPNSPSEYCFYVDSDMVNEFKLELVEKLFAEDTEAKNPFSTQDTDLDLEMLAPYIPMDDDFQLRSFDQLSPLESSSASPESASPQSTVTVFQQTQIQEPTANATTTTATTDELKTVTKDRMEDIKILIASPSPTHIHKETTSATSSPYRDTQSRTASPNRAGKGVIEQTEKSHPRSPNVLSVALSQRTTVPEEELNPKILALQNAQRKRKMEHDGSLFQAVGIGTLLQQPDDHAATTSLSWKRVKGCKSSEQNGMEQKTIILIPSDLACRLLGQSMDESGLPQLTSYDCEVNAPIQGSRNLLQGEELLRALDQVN
Sequence of Cytochrome P450 3A4 (Homo sapiens) (P08684 whole entry, looked up): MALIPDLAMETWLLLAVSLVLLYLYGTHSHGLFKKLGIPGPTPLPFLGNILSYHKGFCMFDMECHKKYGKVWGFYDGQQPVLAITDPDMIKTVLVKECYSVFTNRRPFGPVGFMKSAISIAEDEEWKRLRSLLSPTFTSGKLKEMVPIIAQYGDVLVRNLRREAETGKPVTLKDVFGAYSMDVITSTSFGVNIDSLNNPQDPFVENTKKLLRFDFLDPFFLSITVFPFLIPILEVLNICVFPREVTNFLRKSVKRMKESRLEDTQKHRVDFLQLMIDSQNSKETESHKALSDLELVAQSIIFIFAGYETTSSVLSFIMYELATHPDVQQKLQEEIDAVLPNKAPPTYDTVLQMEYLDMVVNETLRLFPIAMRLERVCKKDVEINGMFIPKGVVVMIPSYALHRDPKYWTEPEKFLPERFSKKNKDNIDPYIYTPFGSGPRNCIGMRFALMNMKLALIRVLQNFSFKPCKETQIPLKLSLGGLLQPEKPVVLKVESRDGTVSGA

S=C(S)NCCNC(=S)S.[Mn+2].[S-]C([S-])=NCCN=C([S-])[S-].[Zn+2]
active: CYP2C9 (gene 1559) 823 nM and 816 nM and 891 nM | CYP2E1 (gene 1571) 1.21 µM and 1.4 µM and 1.62 µM | CYP4A11 (gene 1579) 1.38 µM and 1.51 µM and 1.36 µM | [1] 827 nM and 1.11 µM and 1.02 µM | [2] 3.87 µM and 1.87 µM and 1.64 µM | [3] 2.3 µM and 673 nM | [4] 3.58 µM and 2.44 µM and 4.53 µM | [6] 947 nM and 1.22 µM and 1.41 µM | CYP3A5 (gene 1577) 1.94 µM and 1.32 µM and 700 nM | [7] 1.18 µM and 1.26 µM and 1.71 µM | [8] 1.38 µM and 1.35 µM | [9] 1.57 µM and 1.44 µM and 1.47 µM | [10] 890 nM and 1.14 µM and 997 nM | [11] 3.67 µM and 2.31 µM and 3.97 µM | [12] 25 µM | [13] 0.827 µM | [14] 1.21 µM and 4.71 µM | [15] 1.63 µM
inactive: [3] | [5] | [12] | [13] | [14] | [15]

CCCCCOC(=O)COc1cc(N2C(=O)C3=C(CCCC3)C2=O)c(F)cc1Cl
active: [1] 28 µM
not listed: CYP3A5 (gene 1577)
inactive: all other assays above

O=C(O)c1ccccc1
not listed: CYP3A5 (gene 1577)
inactive: all other assays above
